# PubChem BioAssay (NCI)
# About 83,000 compounds went through this panel and 20% of them were active in at least one assay; those are over-represented in the sample as a whole.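 For each line, cells grew in 96-well plates with the test compound present at a single concentration for 48 hours.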 Active and inactive are the calls of the source. Rule for the calls: active = growth percent below 10; inactive = the rest.
# System: HL-60(TB) leukemia
# Experiment: NCI-60 one-dose screen, 48 h (100 = growth as untreated, 0 = no growth, -100 = all killed)
# Conditions: 10 µM unless noted
row,SMILES,growth
1,C[n+]1cc2cc(C(N)=O)[nH]c3c(=N)c(Cl)c(N)c1c23,78.8% (inactive)
2,COc1cc(C2C3CC4CCCC[C@H]4N3[C@@]3(C(=O)Nc4cc(Cl)ccc43)C2C(=O)c2nc3ccccc3[nH]2)cc(OC)c1OC (stereo not given in full),21.8% (inactive)
3,O=C1CCC(=O)N1Cc1ccccc1,102% (inactive)
4,CCC(CCNc1cc(OC)cc2cccnc12)CN1C(=O)c2ccccc2C1=O (stereo not given),107% (inactive)
5,N#C/C(=C\c1ccc(Br)cc1)n1nnc2c(F)cccc21,0.171% (active)
6,Nc1c(C(=O)Nc2cccc3ccncc23)sc2nc3c(cc12)C(=O)CCC3,14.7% (inactive)
7,CC1C(=NC(=O)c2cnccn2)C(C)C(c2ccc(Cl)cc2)NC1c1ccncc1 (stereo not given),108% (inactive)
8,COc1ccc2[nH]c(=O)c(/C=N/Nc3nc(-c4ccccc4)cs3)c(O)c2c1,83.9% (inactive)
9,CC(=O)Nc1cccc(NC(C)=O)n1,96.5% (inactive)
10,N#C/C(=C\c1cc(O)c(O)c(O)c1)C(N)=O,69.5% (inactive)
11,Cc1cccc(NC2=C(Cl)C(=O)c3nc(C)ccc3C2=O)c1,-14.9% (active)
12,CCOC(=O)c1cc(/C=C/c2ccc(Cl)cc2Cl)on1,74.2% (inactive)
13,c1cc2c(cc1-c1cnc3nonc3n1)OCO2,0.978% (active)
14,O=C(Cn1cc(CO)nn1)Nc1nc2ccccc2s1,97.1% (inactive)
15,COC(=O)C1(CC(C)=O)NC(=S)NC(=O)C1C#N (stereo not given),102% (inactive)
16,O=C(CCNC(=O)c1nc(-c2ccccc2)n(-c2ccc(Cl)cc2)n1)NO,96.8% (inactive)
17,Cc1nc2sc(C(=O)Nc3cccc(Br)c3)c(N)c2cc1C(=O)c1ccc(C(F)(F)F)cc1,98.7% (inactive)
18,COc1ccc(Nc2ncccc2C(=O)NCc2cn(Cc3cc(OC)cc(OC)c3)nn2)cc1,91.6% (inactive)
19,N=c1n(Cc2ccccc2)c(N)cc(=O)n1Cc1ccccc1,11.3% (inactive)
20,Cc1cc(Cl)nc(Nc2ccccc2)n1,78.1% (inactive)

row,SMILES,growth
1,O=C(Nc1ccc(NC(=O)c2cc(=O)[nH]c3ccccc23)cc1)Nc1cccc(Cl)c1,78.7% (inactive)
2,C(CCCSC1=NCCN1)CCSC1=NCCN1,76.2% (inactive)
3,O=C(COc1ccc(Cl)cc1Cl)Oc1coc(CSc2nc3ccccc3s2)cc1=O,100% (inactive)
4,C=CCc1c(O)c(C(=O)/C=C/c2ccccc2)c(OC)c2ccoc12,36.3% (inactive)
5,COc1cc(Cl)cc(-c2nn(-c3cccc(NC(=O)Nc4ccc(Cl)c(C(F)(F)F)c4)c3)cc2-c2ccncc2)c1,-9.59% (active)
6,CCOC(=O)c1cc(C(=O)c2cc(OC)cc(OC)c2)n2ccccc12,-13.9% (active)
7,OCCNc1nccc(N2CCN(c3ccnc4cc(Cl)ccc34)CC2)n1,47.8% (inactive)
8,COc1ccc2nc(Cl)c(/C=C/C(=O)c3ccc(NC(=O)CSc4nnc(-c5ccc(Cl)c(Cl)c5)n4-c4ccccc4)cc3)cc2c1,73.1% (inactive)
9,CNc1ccc(CSc2ccc(C)cc2)cc1,11.8% (inactive)
10,Cc1ccc(-c2cc(-c3ccc(C)cc3)nc(N3CCN(CCNc4ccnc5cc(Cl)ccc45)CC3)n2)cc1,0.0538% (active)
11,Cc1cc(Oc2ccccc2)ccc1Nc1ncnc2ccc(-c3cnc(Cl)c(NS(C)(=O)=O)c3)cc12,30.3% (inactive)
12,FC(F)(F)c1cc(Nc2ccc3cc(OCCCN4CCOCC4)ccc3n2)ccc1Cl,29% (inactive)
13,Cn1cc(-c2ccc3c(Nc4cccc(NC(=O)Nc5cccc(F)c5)c4)ncnc3c2)cn1,74.1% (inactive)
14,Cc1nc2cc(Nc3nc(NCCO)nc(Nc4ccc(F)cc4)n3)ccc2n1Cc1ccccc1,-26.8% (active)
15,CCN(CC)CCC(CNc1c(C)cnc2cc(Cl)ccc12)c1ccc(Cl)c(Cl)c1 (stereo not given),51.5% (inactive)
16,CCN(CC)c1ccc(C2=NN(C(C)=O)C(c3cc(OC)c(OC)c(OC)c3)C2)cc1 (stereo not given),-42% (active)
17,O=c1[nH]ccc2c(S(=O)(=O)N3CCCNCC3)cccc12,87.1% (inactive)
18,COc1ccc(C(=O)c2nccc3cc(OC)c(OC)cc23)cc1OC,102% (inactive)
19,COc1cc(/C=N/NC(=O)CCN2c3ccccc3Sc3ccccc32)cc(OC)c1OC,77.9% (inactive)
20,CC(C)=CCCC(C)c1ccc(C)c2c1OCN(CCCCCO)C2 (stereo not given),51.7% (inactive)
